Consider 35 compounds from the supplement of paper PMC11732987, “Enantioselective OTUD7B fragment discovery through chemoproteomics screening and high-throughput optimisation” (Communications Chemistry, 2025).

The target of the first assay is T1, USP8 (UniProt P40818).
T1 sequence (whole entry): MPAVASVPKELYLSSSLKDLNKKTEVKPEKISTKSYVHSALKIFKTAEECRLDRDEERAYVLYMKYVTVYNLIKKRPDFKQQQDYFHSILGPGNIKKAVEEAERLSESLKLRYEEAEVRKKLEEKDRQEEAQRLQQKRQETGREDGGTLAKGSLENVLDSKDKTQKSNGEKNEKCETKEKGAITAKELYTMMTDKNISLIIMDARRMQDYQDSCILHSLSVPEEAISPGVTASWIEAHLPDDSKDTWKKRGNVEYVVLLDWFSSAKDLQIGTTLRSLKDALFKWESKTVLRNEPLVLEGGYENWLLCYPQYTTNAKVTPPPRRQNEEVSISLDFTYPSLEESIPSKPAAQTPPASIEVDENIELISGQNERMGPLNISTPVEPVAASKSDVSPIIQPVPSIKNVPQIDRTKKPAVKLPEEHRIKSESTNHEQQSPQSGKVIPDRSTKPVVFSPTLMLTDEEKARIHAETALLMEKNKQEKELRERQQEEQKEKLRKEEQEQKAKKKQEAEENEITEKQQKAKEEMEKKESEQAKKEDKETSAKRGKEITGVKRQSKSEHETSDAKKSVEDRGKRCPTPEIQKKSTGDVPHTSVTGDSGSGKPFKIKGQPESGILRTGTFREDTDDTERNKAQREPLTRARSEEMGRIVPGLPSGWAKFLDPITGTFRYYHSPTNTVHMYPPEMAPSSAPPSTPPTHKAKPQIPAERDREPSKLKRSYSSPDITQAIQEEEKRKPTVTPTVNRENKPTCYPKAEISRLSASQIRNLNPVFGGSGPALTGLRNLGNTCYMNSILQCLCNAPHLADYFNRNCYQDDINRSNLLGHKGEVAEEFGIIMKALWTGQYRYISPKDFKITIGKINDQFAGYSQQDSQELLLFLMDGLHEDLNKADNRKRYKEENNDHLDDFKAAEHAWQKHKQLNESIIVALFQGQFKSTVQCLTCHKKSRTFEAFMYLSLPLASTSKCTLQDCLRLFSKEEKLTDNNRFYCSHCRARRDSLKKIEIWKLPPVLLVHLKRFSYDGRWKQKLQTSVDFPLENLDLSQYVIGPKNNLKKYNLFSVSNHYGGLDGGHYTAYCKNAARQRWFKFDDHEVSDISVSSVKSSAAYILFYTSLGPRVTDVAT
As to the kind of experiment: log2 ratio of Biotin-Ahx-Ub-VS probe labelling (fragment/DMSO); higher = less target engagement (more negative = stronger competition), active = hit call of the paper (q ≤ 0.05, log2 ratio ≤ -1). The following applies: compound concentration: 200 uM; treatment time: 3 h. The method in brief:
(§1)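 Global-median-normalised Spectronaut label-free quantities were compared by unpaired t-test, and values are average log2 ratios of fragment over vehicle. Only proteins with ≥2 unique peptides were used. HEK293T lysate (495 µg per sample) was treated in triplicate with fragment at 200 µM or vehicle for 3 h and then with Biotin-Ahx-Ub-VS at 0.5 µM final for 1 h. Labelled DUBs were then NeutrAvidin-enriched, digested with LysC and trypsin, and run by diaPASEF LC-MS/MS.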
Consider `CNC(=O)C1CCN(C(=O)CCl)CC1`, for which the “log2 ratio of Biotin-Ahx-Ub-VS probe labelling” value (“log2 ratio” for short) is -0.00406 (inactive).
Still for that read-out and setting: the result for `O=C(CCl)Nc1cccc(NC(=O)c2ccccc2)c1` reads 0.244 (inactive).
For the compound `Cc1ccc(N2CCC(NC(=O)CCl)C2=O)cc1` (stereo not given), the “log2 ratio” value was 0.0227 (inactive).
The same measure, in the same setting: the same measure for `Cc1cccc(C(CNC(=O)CCl)N2CCOCC2)c1.Cl` (stereo not given): -0.417 (inactive); for `O=C(CCl)N1CCC(C(O)c2ccc(F)cc2)CC1` (stereo not given): 0.0961 (inactive).
As for `Cc1ccccc1C1(CNC(=O)CCl)CCOCC1`, the “log2 ratio” value is -0.0708 (inactive).
On to `CC(O)CC1CCN(C(=O)CCl)CC1` (stereo not given), for which the “log2 ratio” value is -0.0562 (inactive).
Same read-out and setting: the result for `COc1cc(Cl)c(C)cc1NC(=O)CCl` reads -0.251 (inactive).
On the same count and under the same terms, the result for `Cl.O=C(CCl)NCCN1CCc2ccccc21` reads -0.959 (inactive); that for `CN(C)S(=O)(=O)c1ccccc1CNC(=O)CCl`, -0.15 (inactive).
Same read-out and setting: the same measure for `CN1c2ccccc2C(NC(=O)CCl)CS1(=O)=O` (stereo not given): -0.341 (inactive); for `CNC(=O)Cn1cc(NC(=O)CCl)cn1`: -0.282 (inactive); for `Cc1ccc(N(CCC#N)C(=O)CCl)cc1C`: -0.394 (inactive).
Regarding `Cc1cccc(N2CCC(NC(=O)CCl)C2=O)c1` (stereo not given), the “log2 ratio” value is -0.325 (inactive).
With `Cc1ccc(CC(NC(=O)CCl)c2ccccn2)cc1.Cl` (stereo not given), the “log2 ratio” value is 0.0199 (inactive).
On to `O=C(CCl)N[C@H]1CCS(=O)(=O)c2ccccc21`, for which the “log2 ratio” value is -0.0621 (inactive).
Still for that read-out and setting: the result for `O=C(CCl)N1CCC(c2noc3cc(F)ccc23)CC1` reads -0.0714 (inactive).
As for `C/C(=C\CNC(=O)CCl)c1cnn(C)c1.Cl`, the “log2 ratio” value was 0.115 (inactive).
The same measure, in the same setting: the result for `CN(C)C(=O)c1ccc(CNC(=O)CCl)cc1` reads -0.341 (inactive); that for `Cc1nc(CNC(=O)CCl)c2ccccn12.Cl`, -0.312 (inactive); that for `O=C(CCl)NC1(c2ccc3c(c2)OCCO3)CCCC1`, -0.374 (inactive).
For the compound `N#Cc1ccc(CNC(=O)CCl)cc1`, the “log2 ratio” value was -0.338 (inactive).
On the same count and under the same terms, the result for `CC(NC(=O)CCl)c1cc2n(n1)CCCC2.Cl` (stereo not given) reads 0.0604 (inactive).
On the same count and under the same terms, the same measure for `O=C(CCl)N1CC=C(c2c[nH]c3ccccc23)CC1`: -0.785 (inactive).
`CCN1C(=O)C2CN(C(=O)CCl)CCN2C1=O` (stereo not given): the “log2 ratio” value is 0.0104 (inactive).
In the case of `NC(=O)C1CCCN(C(=O)CCl)C1` (stereo not given), the “log2 ratio” value was -0.122 (inactive).
For `CC(=O)C1CCCCN1C(=O)CCl` (stereo not given), the “log2 ratio” value was 0.076 (inactive).
Same read-out and setting: the same measure for `CC1CCc2onc(CNC(=O)CCl)c2C1` (stereo not given): -0.212 (inactive); for `CCC1c2ccsc2CCN1C(=O)CCl` (stereo not given): -0.157 (inactive).
In the case of `O=C(O)C1Cc2ccccc2CN1C(=O)CCl` (stereo not given), the “log2 ratio” value was -0.283 (inactive).
Turning to `Cl.O=C(CCl)N[C@H]1C[C@@H](n2cccn2)C1`, the “log2 ratio” value was 0.27 (inactive).
The same measure, in the same setting: the result for `O=C(CCl)N1CCc2sccc2C1` reads 0.015 (inactive); that for `CC(NC(=O)CCl)c1csc(-c2ccccc2)n1.Cl` (stereo not given), -0.318 (inactive); that for `Cc1ccc(N(C(=O)CCl)C2C=CS(=O)(=O)C2)cc1` (stereo not given), 0.108 (inactive).
On the same count and under the same terms, the same measure for `O=C(CCl)NCc1ccc(Cl)cc1`: 0.105 (inactive).

The next assay deals with USP9X (UniProt Q93008). The description is as above. The following applies: compound concentration: 200 uM; treatment time: 3 h. The method in brief: as §1
USP9X, sequence (Q93008 whole entry): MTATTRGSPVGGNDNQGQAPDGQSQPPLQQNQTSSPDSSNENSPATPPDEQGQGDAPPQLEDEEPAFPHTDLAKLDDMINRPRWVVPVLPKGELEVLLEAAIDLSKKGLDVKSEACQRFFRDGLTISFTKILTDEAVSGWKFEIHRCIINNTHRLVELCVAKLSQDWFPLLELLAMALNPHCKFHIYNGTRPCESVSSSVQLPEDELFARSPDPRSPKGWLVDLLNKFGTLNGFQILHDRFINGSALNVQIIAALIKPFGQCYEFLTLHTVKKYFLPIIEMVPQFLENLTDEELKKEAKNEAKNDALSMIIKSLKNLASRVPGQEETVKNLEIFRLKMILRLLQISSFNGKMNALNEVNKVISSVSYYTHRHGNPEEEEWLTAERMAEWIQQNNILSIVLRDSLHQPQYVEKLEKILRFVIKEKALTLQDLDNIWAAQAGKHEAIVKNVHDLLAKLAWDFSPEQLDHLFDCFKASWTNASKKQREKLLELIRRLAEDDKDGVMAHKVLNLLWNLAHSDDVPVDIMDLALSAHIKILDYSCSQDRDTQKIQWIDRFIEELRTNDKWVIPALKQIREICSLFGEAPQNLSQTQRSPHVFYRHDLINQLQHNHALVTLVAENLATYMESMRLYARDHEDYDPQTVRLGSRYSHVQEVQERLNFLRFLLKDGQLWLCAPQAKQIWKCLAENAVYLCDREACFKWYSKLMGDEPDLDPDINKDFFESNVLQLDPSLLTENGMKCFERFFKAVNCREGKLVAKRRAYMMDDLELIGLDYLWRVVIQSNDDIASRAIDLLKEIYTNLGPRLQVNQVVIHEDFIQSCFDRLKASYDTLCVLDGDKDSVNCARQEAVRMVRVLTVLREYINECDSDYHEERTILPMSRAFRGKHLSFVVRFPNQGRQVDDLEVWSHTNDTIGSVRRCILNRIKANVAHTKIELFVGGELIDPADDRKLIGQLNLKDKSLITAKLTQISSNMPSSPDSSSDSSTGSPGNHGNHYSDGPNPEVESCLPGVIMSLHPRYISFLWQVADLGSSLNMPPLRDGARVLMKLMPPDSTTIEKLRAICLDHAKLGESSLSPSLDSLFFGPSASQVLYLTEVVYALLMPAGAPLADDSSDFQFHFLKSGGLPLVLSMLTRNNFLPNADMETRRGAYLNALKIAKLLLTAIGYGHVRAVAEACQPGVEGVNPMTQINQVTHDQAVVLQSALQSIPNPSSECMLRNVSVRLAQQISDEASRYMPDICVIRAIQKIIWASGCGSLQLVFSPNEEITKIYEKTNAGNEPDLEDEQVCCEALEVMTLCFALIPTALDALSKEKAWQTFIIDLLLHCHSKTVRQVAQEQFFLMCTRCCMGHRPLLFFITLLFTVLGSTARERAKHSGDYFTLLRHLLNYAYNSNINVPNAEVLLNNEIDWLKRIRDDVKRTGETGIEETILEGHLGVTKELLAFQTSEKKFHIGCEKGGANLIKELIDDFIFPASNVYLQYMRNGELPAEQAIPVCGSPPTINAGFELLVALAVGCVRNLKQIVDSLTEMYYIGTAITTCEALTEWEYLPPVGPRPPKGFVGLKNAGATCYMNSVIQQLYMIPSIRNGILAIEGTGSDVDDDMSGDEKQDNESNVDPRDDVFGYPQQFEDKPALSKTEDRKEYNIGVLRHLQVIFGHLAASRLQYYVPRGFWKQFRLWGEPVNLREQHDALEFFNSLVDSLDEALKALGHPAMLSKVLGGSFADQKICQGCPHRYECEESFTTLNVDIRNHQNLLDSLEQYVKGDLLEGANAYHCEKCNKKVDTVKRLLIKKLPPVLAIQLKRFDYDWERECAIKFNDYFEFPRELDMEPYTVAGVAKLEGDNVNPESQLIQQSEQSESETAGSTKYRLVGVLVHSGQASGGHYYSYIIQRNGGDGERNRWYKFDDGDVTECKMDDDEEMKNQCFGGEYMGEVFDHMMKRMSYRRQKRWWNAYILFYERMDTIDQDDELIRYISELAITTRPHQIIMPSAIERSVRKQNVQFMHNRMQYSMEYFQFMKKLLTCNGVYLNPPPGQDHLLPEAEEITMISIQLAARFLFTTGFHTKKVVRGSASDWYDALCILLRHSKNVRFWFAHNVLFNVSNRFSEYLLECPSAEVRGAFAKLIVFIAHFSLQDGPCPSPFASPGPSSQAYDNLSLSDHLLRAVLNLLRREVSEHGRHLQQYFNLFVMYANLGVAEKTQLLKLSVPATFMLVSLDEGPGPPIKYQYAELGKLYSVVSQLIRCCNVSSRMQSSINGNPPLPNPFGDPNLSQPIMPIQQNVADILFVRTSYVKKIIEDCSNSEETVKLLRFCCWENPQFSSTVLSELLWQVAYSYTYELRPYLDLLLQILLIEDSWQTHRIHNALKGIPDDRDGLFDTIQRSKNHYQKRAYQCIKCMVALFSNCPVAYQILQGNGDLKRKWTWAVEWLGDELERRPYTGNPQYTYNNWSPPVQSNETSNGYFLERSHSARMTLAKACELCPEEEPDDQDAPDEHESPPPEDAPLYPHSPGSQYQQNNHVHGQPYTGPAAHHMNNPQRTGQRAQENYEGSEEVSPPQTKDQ
`CNC(=O)C1CCN(C(=O)CCl)CC1`: the “log2 ratio” value was -0.107 (inactive).
In the case of `O=C(CCl)Nc1cccc(NC(=O)c2ccccc2)c1`, the “log2 ratio” value is 0.246 (inactive).
Take `Cc1ccc(N2CCC(NC(=O)CCl)C2=O)cc1` (stereo not given): the “log2 ratio” value is -0.0231 (inactive).
Same read-out and setting: the same measure for `Cc1cccc(C(CNC(=O)CCl)N2CCOCC2)c1.Cl` (stereo not given): -0.0494 (inactive); for `O=C(CCl)N1CCC(C(O)c2ccc(F)cc2)CC1` (stereo not given): 0.23 (inactive); for `Cc1ccccc1C1(CNC(=O)CCl)CCOCC1`: -0.0641 (inactive).
The same measure, in the same setting: the result for `CC(O)CC1CCN(C(=O)CCl)CC1` (stereo not given) reads -0.195 (inactive); that for `COc1cc(Cl)c(C)cc1NC(=O)CCl`, -0.645 (inactive).
The same measure, in the same setting: the result for `Cl.O=C(CCl)NCCN1CCc2ccccc21` reads -0.798 (inactive); that for `CN(C)S(=O)(=O)c1ccccc1CNC(=O)CCl`, -0.0424 (inactive).
As for `CN1c2ccccc2C(NC(=O)CCl)CS1(=O)=O` (stereo not given), the “log2 ratio” value is -0.252 (inactive).
Take `CNC(=O)Cn1cc(NC(=O)CCl)cn1`: the “log2 ratio” value is -0.287 (inactive).
On to `Cc1ccc(N(CCC#N)C(=O)CCl)cc1C`, for which the “log2 ratio” value was -0.324 (inactive).
The same measure, in the same setting: the result for `Cc1cccc(N2CCC(NC(=O)CCl)C2=O)c1` (stereo not given) reads -0.421 (inactive); that for `Cc1ccc(CC(NC(=O)CCl)c2ccccn2)cc1.Cl` (stereo not given), 0.139 (inactive).
Still for that read-out and setting: the result for `O=C(CCl)N[C@H]1CCS(=O)(=O)c2ccccc21` reads -0.14 (inactive); that for `O=C(CCl)N1CCC(c2noc3cc(F)ccc23)CC1`, -0.201 (inactive); that for `C/C(=C\CNC(=O)CCl)c1cnn(C)c1.Cl`, -0.138 (inactive).
For `CN(C)C(=O)c1ccc(CNC(=O)CCl)cc1`, the “log2 ratio” value was 0.002 (inactive).
Consider `Cc1nc(CNC(=O)CCl)c2ccccn12.Cl`, for which the “log2 ratio” value was -0.222 (inactive).
The same measure, in the same setting: the same measure for `O=C(CCl)NC1(c2ccc3c(c2)OCCO3)CCCC1`: -0.378 (inactive).
On the same count and under the same terms, the result for `N#Cc1ccc(CNC(=O)CCl)cc1` reads -0.0142 (inactive); that for `CC(NC(=O)CCl)c1cc2n(n1)CCCC2.Cl` (stereo not given), -0.0806 (inactive).
Same read-out and setting: the same measure for `O=C(CCl)N1CC=C(c2c[nH]c3ccccc23)CC1`: -0.82 (inactive); for `CCN1C(=O)C2CN(C(=O)CCl)CCN2C1=O` (stereo not given): -0.106 (inactive); for `NC(=O)C1CCCN(C(=O)CCl)C1` (stereo not given): -0.029 (inactive).
For `CC(=O)C1CCCCN1C(=O)CCl` (stereo not given), the “log2 ratio” value was -0.034 (inactive).
The same measure, in the same setting: the result for `CC1CCc2onc(CNC(=O)CCl)c2C1` (stereo not given) reads -0.154 (inactive); that for `CCC1c2ccsc2CCN1C(=O)CCl` (stereo not given), -0.309 (inactive).
As to `O=C(O)C1Cc2ccccc2CN1C(=O)CCl` (stereo not given), the “log2 ratio” value was -0.449 (inactive).
Still for that read-out and setting: the same measure for `Cl.O=C(CCl)N[C@H]1C[C@@H](n2cccn2)C1`: -0.0582 (inactive).
On the same count and under the same terms, the same measure for `O=C(CCl)N1CCc2sccc2C1`: -0.286 (inactive); for `CC(NC(=O)CCl)c1csc(-c2ccccc2)n1.Cl` (stereo not given): -0.619 (inactive); for `Cc1ccc(N(C(=O)CCl)C2C=CS(=O)(=O)C2)cc1` (stereo not given): 0.0636 (inactive).
`O=C(CCl)NCc1ccc(Cl)cc1`: the “log2 ratio” value is 0.00725 (inactive).
